High-throughput results (PubChem BioAssay)
Only some compounds are listed: those with a hit (about 21% of all), similar ones and a draw of the others.
Gal4-VP16 FLuc: counter-screen for ROR gamma inhibitors: Gal4-VP16 reporter; Potency, µM (doses to about 53.6 µM), for the others: at the top dose activity, negative = inhibition, usual class: inhibitors; 310,000 tested, 3.5% active; Drosophila S2 Gal4-VP16 UAS-luciferase, luminescence, 20 h; AID 2546;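 further: Gal4-VP16 expression switched on by copper sulfate through the metallothionein promoter; potency means the concentration at half of the fitted maximal effect; nearly all actives have a fitted effect of over 50% in size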
IL-1B inflam inh: inhibitors of inflammasome signaling (IL-1 beta secretion); 360,000 tested, 4.7% active; THP-1 LPS/ATP IL-1B secretion, AlphaLISA, 16 h; stronger effect = lower value; activity change, % at 57.5 µM; AID 743279; in the data active means activity change below about -50%; inconclusive means mostly about -30% to -49%
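THP-1 cells pretreated 1 hr with compounds (up to 57.5 uM final), then stimulated with LPS (250 ng/mL final) plus ATP (1.25 mM final); secreted IL-1B measured by AlphaLISA after 16 hr, decreased signal indicating inhibition.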
DT40 TDP1 no CPT: qHTS for Inhibitors of human tyrosyl-DNA phosphodiesterase 1 (TDP1): qHTS in cells in absence of CPT. DT40 Tdp1-/- hTDP1 cells, no CPT, ATP luminescence, 48 h. Potency, µM (series often up to 46.2 µM), without a hit: at the top dose activity change, negative = growth inhibition, actives largely listed as inhibitors. 420,000 tested, 15% active; further: potency means the concentration at half of the fitted maximal effect; nearly all actives have a fitted effect of over 55% in size
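Cells were dispensed at 400 per well, compounds added by pin tool, plates incubated ≥48 hr at 37 °C, then CellTiter-Glo added for 30 min at room temperature before luminescence reading. Line: DT40 Tdp1-/- complemented with hTDP1; camptothecin omitted.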
ELG1 repair inh: ELG1-dependent DNA repair inhibition. 330,000 tested, 2.3% active. HEK293T ELG1-luciferase reporter, luminescence, 16 h; DNA damage induced by 5-fluorouridine. AID 504467. Potency, µM (titrated, usually from 46.1 µM), inactives show at the highest dose activity change, negative = inhibition, most hits filed as inhibitors; further: potency means the concentration at half of the fitted maximal effect; nearly all actives have a fitted effect of over 55% in size
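Luminescence from the luciferase reporter, measured 30 min after ONE-Glo reagent at room temperature, was the read-out. Beforehand, 2,000 cells per well were exposed for 16 hr at 37 °C to 5-fluorouridine together with compound or vehicle.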
TDP1 cell CPT: growth inhibition of DT40 Tdp1-/-;hTDP1 cells with camptothecin (screen for TDP1 inhibitors). 420,000 tested, 12% active. Potency, µM (top dose mostly 46.2 µM), inactives show at the top dose activity change, negative = growth inhibition, usual class: inhibitors. chicken DT40 Tdp1-/-;hTDP1 cells + 20 nM CPT, ATP luminescence, 48 h; further: potency means the concentration at half of the fitted maximal effect; nearly all actives have a fitted effect of over 55% in size
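Cell growth measured by CellTiter-Glo luminescence after a minimum 48 h, 37 C compound exposure with 20 nM CPT in Tdp1-knockout DT40 cells stably expressing hTDP1, seeded 400/well; qHTS titration format.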
RORgamma inh: ROR gamma (mouse) transcription inhibition | P51450 | Drosophila S2 Gal4-RORgamma UAS-luciferase reporter, 20 h | Potency, µM (doses to about 53.6 µM), inactives show at the top dose activity change, negative = inhibition, actives largely listed as inhibitors | 310,000 tested, 5.4% active | AID 2551; further: potency means the concentration at half of the fitted maximal effect; nearly all actives have a fitted effect of over 60% in size
Target sequence (P51450 whole entry, looked up, the tested form may be a part): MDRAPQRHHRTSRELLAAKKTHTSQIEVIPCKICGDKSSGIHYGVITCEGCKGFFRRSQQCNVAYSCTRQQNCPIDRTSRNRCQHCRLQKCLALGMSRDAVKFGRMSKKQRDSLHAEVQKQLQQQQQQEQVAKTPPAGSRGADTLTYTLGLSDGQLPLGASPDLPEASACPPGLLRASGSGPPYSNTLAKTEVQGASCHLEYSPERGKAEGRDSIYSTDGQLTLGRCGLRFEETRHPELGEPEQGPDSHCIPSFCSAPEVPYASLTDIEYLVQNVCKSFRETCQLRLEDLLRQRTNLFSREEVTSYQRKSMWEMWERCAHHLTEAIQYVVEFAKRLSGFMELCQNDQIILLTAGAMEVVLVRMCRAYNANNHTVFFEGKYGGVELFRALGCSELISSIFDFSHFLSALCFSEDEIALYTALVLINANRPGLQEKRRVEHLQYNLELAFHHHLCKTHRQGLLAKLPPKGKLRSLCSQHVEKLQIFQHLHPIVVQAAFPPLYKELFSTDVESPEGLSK
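Schneider cells (Drosophila), stable Gal4 DBD–ROR gamma + UAS-luc; 1 hr cmpd preincubation; Cu2+ induction 700 uM final; 20 hr ambient; luminescence.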
* = called active by the depositor; i = inactive; ? = inconclusive; / = not tested or not shown; [ ] = dose if it differs, or a comment. Unless noted, the call rests on the fitted dose curve; in most records, active means well fitted curve in the direction sought with a large enough effect; inconclusive means small, poorly fitted or top-dose-only effect, or another doubt; inactive means no such curve, though single readings can be large; an effect the other way counts as inactive or inconclusive. On the % scale 0 is the no-effect control and ±100 the full control effect.

SMILES | Gal4-VP16 FLuc | IL-1B inflam inh | DT40 TDP1 no CPT | ELG1 repair inh | TDP1 cell CPT | RORgamma inh
CCOc1ccc(CNc2ccc3c(c2)nc(C)n3C)cc1 | ? | -2.0 | ? | 28.4% | ? | 19.0%
CC(OC(=O)c1nn(C(C)C)c(=O)c2ccccc12)C(=O)Nc1ncc(Cl)cc1Cl (stereo not given) | -7.0% | 0.0 | 18.4µM* | -7.0% | ? | -10.8%
CC1(C(=O)NS(=O)(=O)c2cccc(F)c2)CCN1C(=O)C1(c2ccc(Cl)cc2)CCC1 (stereo not given) | / | 0.0 | 1.7% | / | -23.5% | /
COc1ccc(SCCN2CC[C@@H](C(C)(C)C)CCC2=O)cc1 | / | 20.4 | 15.8µM* | ? | ? | /
CCn1c(=O)cc(SCC(=O)Nc2ccc(OC)c(OC)c2)c2ccccc21 | ? | ? | 23.1µM* | ? | 18.4µM* | 26.0%
CN(Cc1ccco1)c1ncnc2ccc(-c3ccoc3)cc12 | -19.5% | / | ? | ? | 18.4µM* | ?
COCCOC(=O)C1=C(C)NC(=O)NC1c1cccc2ccccc12 (stereo not given) | 2.3% | -10.6 | ? | -2.6% | -23.2% | ?
COc1ccc(CNC(=O)Cc2csc(Nc3nc(=S)[nH]c4ccccc34)n2)cc1 | 12.6µM* | 21.0 | ? | -5.3% | ? | 1.78µM*
CCC(=O)c1ccc(N2CCCCCC2)c(F)c1 | ? | -0.8 | ? | ? | -26.0% | 3.4%
CCc1nn(CC(=O)NCCc2ccc(OC)c(OC)c2)c(=O)c2cc3occc3n12 | / | / | -13.9% | / | ? | /
COC(=O)c1ccc(OCC2c3cc(OC)c(OC)cc3CCN2C(=O)c2cccc(C)c2)cc1 (stereo not given) | / | / | 16.4µM* | / | 20.6µM* | /
Cc1ccc(N2C(=O)c3ccccc3C2=O)cc1C | -9.1% | 6.3 | -12.0% | ? | 12.7% | ?
O=C(O)Cn1nc(-c2ccc(F)cc2)oc1=O | 1.2% | 3.9 | ? | 0.7% | 16.4µM* | 15.8%
C[C@H]1CN([C@@H](C)CO)C(=O)c2cc(Br)cnc2O[C@@H]1CN(C)C(=O)c1ccncc1 | / | 24.9 | -3.2% | / | 6.1% | /
O=c1c2cccnc2n(Cc2ccccc2F)c(=O)n1Cc1ccc(F)cc1 | / | / | ? | / | -19.6% | /
CCOc1ccc2nc(N(CCN(C)C)C(=O)c3cc4ccccc4cc3OC)sc2c1 | -5.6% | ? | ? | ? | ? | -12.0%
CCOC(=O)[C@]12CCCC=C1N(Cc1ccco1)C(=O)[C@H](CC(=O)NCc1cccs1)C2 | / | -11.6 | 25.9µM* | / | ? | /
COc1cccc(N2CCN(C(=O)Cn3cnc4onc(-c5ccc(F)cc5)c4c3=O)CC2)c1 | / | / | 20.6µM* | / | 23.1µM* | /
CCOC(=O)c1c(CC(C)C)csc1NC(=O)COC(=O)c1cc(OC)c(OC)cc1[N+](=O)[O-] | -4.6% | 18.1 | 5.8µM* | 2.5% | 11.6µM* | -8.7%
CCOC(=O)c1ccc2nc(Nc3nc4ccc(F)cc4s3)sc2c1 | -18.2% | 21.0 | ? | ? | -21.9% | 0.794µM*
CN1OC[C@@H]2CN(Cc3ccccc3)[C@H](c3cccc(-c4ccccc4)c3)C[C@@H]21 | / | -21.9 | ? | / | ? | /
Cc1cc(-n2c(C)cc(C(=O)CSc3nncn3C(C)C)c2C)no1 | / | 0.6 | ? | 1.8% | ? | /
C=C1CCC(C2CC(=O)OC2=O)C(=O)CCC2C1CC2(C)C (stereo not given) | -7.7% | / | -3.8% | / | 8.8% | -1.1%
CC(C)(C)CC(=O)Nc1cc(S(=O)(=O)N2CCCCCC2)ccc1Cl | -3.9% | 13.2 | ? | -4.0% | ? | 2.6%
CCS(=O)(=O)c1ncc(Cl)c(C(=O)Nc2ccc(S(=O)(=O)N3CCC(C)CC3)cc2)n1 | 4.47µM* | -103.9* | 2.59µM* | ? | 1.84µM* | 3.16µM*
SMILES | Gal4-VP16 FLuc | IL-1B inflam inh | DT40 TDP1 no CPT | ELG1 repair inh | TDP1 cell CPT | RORgamma inh
COC(=O)c1ccc(NC(=O)CN(C)Cc2cccc(F)c2)cc1 | 0.4%[10 µM] | -105.4* | 13µM* | -7.2% | -18.9% | 21.2%
CCCC[C@@H]1CC2=C(C(=O)OC(C)(C)O2)[C@@H](c2ccc(F)cc2)O1 | / | 3.9 | ? | / | -20.2% | /
Cc1nn(CC(=O)N2CCC(C)CC2)c(=O)c2nn(-c3ccccc3)c(C)c12 | -7.9% | -10.1 | 2.3% | 0.3% | 5.6% | 3.2%
O=C(C1=C[C@@H](c2ccc(C(F)(F)F)cc2)C[C@@H](OCc2ccc(CO)cc2)O1)N1CCN(Cc2ccc3c(c2)OCO3)CC1 | ? | -69.6* | 20.6µM* | ? | 20.6µM* | -31.6%
COc1ccc(SCCN2CC[C@@H](O)CCC2=O)cc1 | / | 3.0 | -19.5% | ? | ? | /
CC(=O)c1c(C)[nH]c(C(=O)OCC(=O)Nc2ccc(Cl)cc2[N+](=O)[O-])c1C | 5.01µM* | 28.2 | 1.84µM* | 3.66µM* | 3.66µM* | ?
CCOC(=O)c1ccc(NC(=O)c2oc3ccc4c(c3c2C)C(=O)CC(C)(CC)O4)cc1 (stereo not given) | / | / | 20.6µM* | / | ? | /
COc1ccc(C(=O)n2cc(C(=O)c3cc(C)ccc3O)cn2)cc1OC | ? | 0.0 | ? | 23.1µM* | ? | -28.5%
O=C(COC(=O)CC1CCCC1)Nc1ccc(Br)cc1F | / | 5.3 | -24.1% | -1.1% | -1.7% | /
O=C(NCC(c1ccco1)N1CCCCC1)c1ccc([N+](=O)[O-])s1 (stereo not given) | / | -15.5 | 23.1µM* | ? | 18.4µM* | /
S=c1[nH]c2ccccc2s1 | 10µM* | / | ? | / | ? | 7.94µM*
O=C(Cc1csc(Nc2nc(=S)[nH]c3ccccc23)n1)NCc1ccc(Cl)cc1 | 10µM* | 23.8 | ? | 10.0% | ? | 3.55µM*
O=c1cc(CSc2ccc(Cl)cc2)nc(-c2ccccc2)[nH]1 | 4.8% | 26.9 | -19.3% | ? | -14.8% | 22.8%
CCOc1ccc(-c2c(C(=O)N/N=C/c3ccc(C)s3)nnn2-c2nonc2N)cc1 | 2.82µM* | ? | ? | -24.3% | ? | 2.24µM*
CCn1c(SCC(=O)NC(C)C(C)C)nc2cc(S(=O)(=O)N3CCOCC3)ccc21 (stereo not given) | 10.5% | 0.0 | -5.9% | 9.0% | 4.4% | 16.8%
CCCCCCCCN1C(=O)[C@H](CC(=O)NCCc2ccccc2OC)C[C@@]2(C(=O)OCC)CCCC=C12 | / | ? | 29.1µM* | / | ? | /
CO/N=C/c1c(-c2ccc(Cl)cc2)nc2cc(C)ccn12 | 5.7% | -52.3* | ? | 2.5% | ? | 8.91µM*
